Test results: publication PMC4336329 (PLoS ONE, 2015)
Hit rate of the full screen: of about 310,000 compounds, about 14,000 (4.5%) showed an effect of 50% or more. The effect is printed as a negative number. Shown is part of a subset that was picked to be rich in strong results.

Target: human ether-à-go-go-related gene (hERG) potassium channel (human, UniProt Q12809)
Assay: primary screen, population patch clamp on CHO cells stably expressing hERG; higher = less effect of the substance
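Also: peak tail current of the secondary pulse compared with the same well before compound.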

human ether-à-go-go-related gene (hERG) potassium channel, sequence (Q12809 whole entry, looked up): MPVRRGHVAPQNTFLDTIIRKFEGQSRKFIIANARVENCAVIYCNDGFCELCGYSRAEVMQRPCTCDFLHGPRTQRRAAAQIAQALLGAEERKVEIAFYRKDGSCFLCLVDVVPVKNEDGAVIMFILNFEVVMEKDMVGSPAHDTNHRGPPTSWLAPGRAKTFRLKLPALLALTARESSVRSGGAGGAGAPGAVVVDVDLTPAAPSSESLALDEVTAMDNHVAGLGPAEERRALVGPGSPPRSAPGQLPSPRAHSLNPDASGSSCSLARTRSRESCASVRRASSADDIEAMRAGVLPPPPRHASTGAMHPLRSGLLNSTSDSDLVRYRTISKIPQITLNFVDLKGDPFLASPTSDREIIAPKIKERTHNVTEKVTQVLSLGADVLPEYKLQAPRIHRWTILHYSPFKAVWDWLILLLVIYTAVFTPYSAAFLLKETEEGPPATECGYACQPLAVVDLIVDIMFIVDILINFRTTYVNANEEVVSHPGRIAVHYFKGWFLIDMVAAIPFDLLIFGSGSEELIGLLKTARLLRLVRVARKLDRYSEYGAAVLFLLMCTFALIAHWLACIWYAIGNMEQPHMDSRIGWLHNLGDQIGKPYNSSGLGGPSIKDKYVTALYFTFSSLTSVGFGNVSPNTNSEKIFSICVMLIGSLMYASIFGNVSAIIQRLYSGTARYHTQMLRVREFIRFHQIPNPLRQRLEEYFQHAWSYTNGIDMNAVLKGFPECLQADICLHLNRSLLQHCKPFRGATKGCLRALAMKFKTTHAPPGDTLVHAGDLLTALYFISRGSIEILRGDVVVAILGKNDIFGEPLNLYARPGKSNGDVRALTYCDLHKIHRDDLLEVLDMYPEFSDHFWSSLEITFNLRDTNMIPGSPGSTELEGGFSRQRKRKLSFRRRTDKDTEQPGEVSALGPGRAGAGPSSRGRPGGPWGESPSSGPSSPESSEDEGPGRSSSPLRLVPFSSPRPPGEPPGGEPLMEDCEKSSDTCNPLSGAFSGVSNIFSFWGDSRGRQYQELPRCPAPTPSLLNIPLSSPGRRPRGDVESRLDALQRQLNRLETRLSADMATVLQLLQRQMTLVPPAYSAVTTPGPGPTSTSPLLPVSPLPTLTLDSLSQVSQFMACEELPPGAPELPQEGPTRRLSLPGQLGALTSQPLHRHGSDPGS

| Structure (SMILES) | hERG current change (%, negative = inhibition) at 10uM [%] |
| --- | --- |
| O=C(Nc1ccc(Cl)cc1F)c1cccc2ccccc12 | 12.2 |
| COc1ccc(/C=N/NC(=O)c2ccccc2F)cc1CN1CCN(c2ccc(F)cc2)CC1 | -76.2 |
| O=c1[nH]c(N2CCN(Cc3ccccc3)CC2)nc2c1CCC2 | 18.9 |
| CCCCN(CCCC)CCNC(=O)CN1C(=O)CSc2ccc(S(=O)(=O)N3CCOCC3)cc21 | -38.8 |
| COc1ccc(S(=O)(=O)NCC(=O)N(CC(=O)NCc2ccco2)Cc2ccccc2)cc1 | -10.6 |
| CC(=O)NC1(c2cccc(F)c2)CCN(C(=O)Nc2ccc(C#N)cc2)CC1 | -13.8 |
| Cc1nc(N2CCN(C(=O)c3cccs3)CC2)c2c3c(sc2n1)CCCC3 | -63.8 |
| CCCCN(CC)C(=O)c1cc2cc3ccc(Cl)cc3nc2o1 | -9.93 |
| Cc1ccccc1-n1c(SC(C)C(N)=O)nnc1-c1cccnc1 (stereo not shown) | -6.92 |
| CCOc1ccccc1N(CC(=O)NC1CCCC1)C(=O)CNC(=O)c1cccs1 | -3.75 |
| CC(C)CC(NC(=O)CCCNC(=O)CCC(=O)OC1O[C@H]2OC3(C)CC[C@H]4[C@H](C)CCC(C1C)C24OO3)C(=O)O (stereo partly shown) | 1.34 |
| O=C(c1ccc2c(c1)ncn2C1CCCCCC1)N1CCC2(CC1)OCCO2 | -2.37 |
| COc1ccc2ccccc2c1CNCCN1CCOCC1.Cl | 14.4 |
| O=C(c1cccs1)N1CCN(c2cc(Cl)ccc2Cl)CC1 | -33.8 |
| CCOC(=O)C1(CC2CCCCO2)CCN(Cc2nc3ccccc3nc2C)CC1 (stereo not shown) | -21.2 |
| Cc1ccccc1N1C(=O)CSC1=C(C#N)C#N | 18.3 |
| CC(NC(=O)Cc1ccccc1)c1nc2ccccc2[nH]1 (stereo not shown) | 5.94 |
| Cc1[nH]n(-c2ccc([N+](=O)[O-])cc2)c(=O)c1C=NCCc1c[nH]c2ccccc12 | 13.2 |
| Cc1ccc(Cl)cc1NC(=S)N(CCN(C)C)Cc1cccs1 | -0.292 |
| c1ccc(Cn2nnnc2CN2CCN(Cc3ccc4c(c3)OCO4)CC2)cc1 | -61.1 |

| Structure (SMILES) | hERG current change (%, negative = inhibition) at 10uM [%] |
| --- | --- |
| Cc1ccc(C(=O)Nc2ccc(N3CCOCC3)cc2)cc1S(=O)(=O)N1CCCCC1 | -10.1 |
| Cc1cc(C(=O)Nc2ccc(F)cc2)c2ccccc2n1 | -0.679 |
| CCc1ccccc1Nc1nc(N)nc(COC(=O)CCNS(=O)(=O)c2ccccc2)n1 | -62.7 |
| CCc1sc(C(=O)N2CCN(CC(=O)Nc3cccc(F)c3)CC2)cc1C | -65 |
| O=[N+]([O-])c1ccc(S(=O)(=O)NCCc2cn3ccccc3n2)cc1 | -40.6 |
| COc1cc(/C=C2/N=C(C3CCCCC3)OC2=O)cc(OC)c1OC | -17.5 |
| CCC(C)Nc1nc(-c2cccc(OC)c2O)nc2ccccc12 (stereo not shown) | -5.73 |
| COc1cccc(N2CC(C(=O)Nc3nnc(SCC(=O)N4CCOCC4)s3)CC2=O)c1 (stereo not shown) | 18.1 |
| O=C(Nc1c(F)cccc1F)c1cnc(N2CCN(c3ccccn3)CC2)c2ccccc12 | -4.56 |
| CC1Cc2ccccc2N1C(=O)CSc1nnc2c(n1)[nH]c1ccc(F)cc12 (stereo not shown) | 12.6 |
| O=C(Nc1ccc(Cl)c(C(F)(F)F)c1)N1CCCC(O)C1 (stereo not shown) | 10.9 |
| CCOc1c(Cl)cc(C(=O)NCCN2CCCCC2)cc1Cl | -58.6 |
| Br.CC1CC(C)CN(CC(=O)c2ccc(OC(F)F)cc2)C1 (stereo not shown) | -91.5 |
| C/C=C/c1ccc(OCCCNC)c(OC)c1.O=C(O)C(=O)O | -44.6 |
| Cc1cc(SCC(=O)Nc2cccc(S(N)(=O)=O)c2)c(C)cc1Br | 30.8 |
| CN(C)S(=O)(=O)c1cc(NC(=O)CN2CCOCC2)ccc1Cl | 17.7 |
| Cc1ccc(CS(=O)Cc2ccc(C(=O)N3CCN(c4ccccn4)CC3)o2)cc1 (stereo not shown) | -10.1 |
| O=C(Nc1nc(-c2ccco2)c(-c2ccco2)s1)c1cnccn1 | 3.8 |
| COc1ccc(NC(=O)CSc2nnc3ccc(-c4cccnc4)nn23)cc1 | -46.4 |
| O=C(NCCN1CCCCC1)c1ccco1 | 7.02 |

| Structure (SMILES) | hERG current change (%, negative = inhibition) at 10uM [%] |
| --- | --- |
| Cl.O=C(COc1ccc(Cl)cc1)N1CCN(Cc2ccc3c(c2)OCO3)CC1 | -48.2 |
| Cc1sc2ncnc(N3CCC(C(=O)Nc4ccc(Cl)c(Cl)c4)CC3)c2c1C | -7.26 |
| COC(=O)C1=C(C)N(Cc2ccccc2)C(=NCCCCO)N[C@H]1CCc1ccccc1 | -43.3 |
| O=C1COc2ccc(S(=O)(=O)CCC(=O)NC3CCCCC3)cc2N1 | 11.8 |
| CCc1ccc2[nH]c(=O)c(CN(CCN(CC)CC)C(=O)NC3CCCCC3)cc2c1 | -66.6 |
| COc1cc2c(cc1OC)CN(C(C)C(=O)N1CCc3ccccc31)CC2 (stereo not shown) | -14 |
| O=C(Nc1nc2ccccc2s1)C1CC(=O)N(c2ccccc2)C1 (stereo not shown) | -11.2 |
| CSc1ccc(S(=O)(=O)N2CCC(C(=O)NC3CC3)CC2)cc1 | -7.17 |
| CC(=O)c1cccc(N(C(=O)CNC(=O)c2ccco2)C(C(=O)NC2CCCC2)c2ccc(C)o2)c1 (stereo not shown) | 6.93 |
| O=C(c1ccco1)N1CCN(S(=O)(=O)/C=C/c2ccccc2)CC1 | -38.3 |
| CC(Oc1ccc(Cl)cc1)C(=O)N(C)CC(=O)Nc1ccc(N2CCOCC2)cc1 (stereo not shown) | 5.8 |
| O=C1NC(=O)C(CCc2ccncc2)(CCc2ccncc2)C(=O)N1C1CCCCC1 | -75.3 |
| COc1cc2c(cc1OC)/C(=C/c1ccc(Cl)cc1)C(=O)OC2 | -36.4 |
| C/C(=N/NC(N)=S)c1ccc(Br)s1 | 16.8 |
| Cc1cnnn1-c1ccc([N+](=O)[O-])cc1 | 23.5 |
| COc1ccc(-c2ncc3ccccn23)cc1 | -5.24 |
| O=C(c1ccco1)N1CCN(C(=O)c2cc(Cl)nc3ccccc23)CC1 | -35.2 |
| Cn1c(=O)[nH]c(=O)c2c1nc(NC1CCCC1)n2Cc1ccccc1 | 15.8 |
